High-throughput results: PubChem BioAssay, Broad Institute
ERp5 block: inhibitors of ERp5-driven insulin aggregation, primary screen, biochemical, turbidity, absorbance 650 nm, single point; inhibition, % at 9.99 µM; Protein disulfide-isomerase A6 (Homo sapiens), Q15084; 90 min; AID 651711, 2012; 350,000 compounds, 0.05% hits;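 active means mean replicate inhibition above about 25%, with every replicate also reaching it, limit read from the data, passing the limit was not always enough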
Target sequence (Q15084 whole entry, looked up): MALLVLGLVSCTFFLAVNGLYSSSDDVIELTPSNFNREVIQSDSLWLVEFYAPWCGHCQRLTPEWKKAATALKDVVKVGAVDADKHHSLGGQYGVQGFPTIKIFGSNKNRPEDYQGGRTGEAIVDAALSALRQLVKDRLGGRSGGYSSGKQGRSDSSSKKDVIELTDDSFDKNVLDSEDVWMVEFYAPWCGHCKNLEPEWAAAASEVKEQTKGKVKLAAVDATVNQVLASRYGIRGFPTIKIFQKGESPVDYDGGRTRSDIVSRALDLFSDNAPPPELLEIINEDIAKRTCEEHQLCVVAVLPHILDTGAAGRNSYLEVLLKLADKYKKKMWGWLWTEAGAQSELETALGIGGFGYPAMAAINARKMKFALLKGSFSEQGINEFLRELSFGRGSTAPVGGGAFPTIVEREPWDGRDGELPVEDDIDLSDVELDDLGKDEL
PvdQ acylase: P. aeruginosa PvdQ acylase inhibitors, primary screen, biochemical, fluorescence, plate reader and imaging, single point; PvdQ acylase [Pseudomonas aeruginosa LESB58]; purified PvdQ acylase; inhibition, % at 10 µM; 340,000 compounds, 0.063% hits; AID 488965, 2010; in the data active means inhibition above about 30%, passing the limit was not always enough
CaV13 ICDI inh: Disruptors of the CACNA1D IQ motif to Ca2+-dependent inactivation inhibitor domain association, primary screening, Förster resonance energy transfer in intact living …. HEK cells, CFP/YFP FRET ICDI-IQ, plate reader, 10 min; percent FRET-ratio fall versus neutral wells. inhibition, % at 12.3 µM. 340,000 compounds, 0.098% hits;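 active means mean replicate inhibition of at least 30% and at least 1% of replicates passing that level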
PDI turbidity: inhibitors of human PDI, primary screen, biochemical, turbidity, single point, plate reader. 350,000 compounds, 0.052% hits. Protein disulfide-isomerase (Homo sapiens), P07237. PDI insulin aggregation turbidity, A650, 90 min. inhibition, % at 10 µM;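 active means mean inhibition across replicates of 30% or more, whatever share of single replicates reach that level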
Of the large screens only hits and unclear results are named; the others gave an inactive call. A selection: hits, their analogues and other compounds. The true share with any hit is near 0.2%.

CN(C)/C=C1/N=C(c2ccccc2)OC1=O	none (no result: ERp5 block)
O=C(NNc1c2ccccc2nc2ccccc12)c1ccc(O)cc1	CaV13 ICDI inh 44
CC(=O)N1CCc2c(sc(NC(=O)Cc3ccc(F)cc3)c2C#N)C1	none (no result: ERp5 block)
NC(=O)c1cc([N+](=O)[O-])ccc1NCc1cccnc1	CaV13 ICDI inh 42
Cc1ccc2nc3n(c(=O)c2c1)-c1ncccc1C(=O)NC3Cc1ccc(O)cc1 (centres undefined)	PDI turbidity 37 (no result: PvdQ acylase)
C=CCN1C(=S)CC(c2ccccc2)=Nc2ccccc21	CaV13 ICDI inh 63
O=C(CCC(=O)NNC(=O)COc1ccc(Br)cc1Br)NCc1ccccc1	none
CCn1c(SCC(=O)Nc2ccc3c(c2)c2ccccc2n3CC)nnc1-c1ccco1	PDI turbidity 56 (no result: ERp5 block)
O=C(/C=C/c1c(F)cccc1Cl)c1ccc(O)cc1	PDI turbidity 79
COC(=O)C1=CN(Cc2ccc(F)cc2)C=C(C(=O)OC)C1c1cc(OC)c(OC)c(OC)c1	none
O=C(c1cccc(Cl)c1)N1CCC(=O)N(C(COCc2ccccc2)Cc2ccccc2)CC1 (centres undefined)	CaV13 ICDI inh 55
CNC(=O)Cc1csc2ccc(Cl)cc12	none (no result: ERp5 block)
COc1ccc(CCn2c(=N)c(S(=O)(=O)c3ccccc3)cc3c(=O)n4ccccc4nc32)cc1	none
Cc1cccc(C(=O)Nc2ccc(NC(=O)c3cccc(C)c3)cc2)c1	none (no result: PvdQ acylase)
O=C(/C=C/c1ccccc1Cl)c1ccc(O)cc1	PDI turbidity inconclusive
O=C1NC(Cc2ccc(O)cc2)c2nc3ccccc3c(=O)n2-c2ncccc21 (centres undefined)	PDI turbidity 43 (no result: PvdQ acylase)
COc1ccc(C2c3ccc(O)cc3Oc3ncn(CCN4CCOCC4)c(=N)c32)cc1OC (centres undefined)	PDI turbidity 54
N=c1c(S(=O)(=O)c2ccccc2)cc2c(=O)n3ccccc3nc2n1Cc1ccco1	none (no result: ERp5 block, CaV13 ICDI inh)
CCc1c(C)n([O-])c2c([n+]1=O)CCC2	PDI turbidity 46 (no result: ERp5 block)
C/C=C(\C)C(=O)NCCN1C2=NC[C@@H](Cc3ccccc3)N2C[C@H]1Cc1ccc(O)cc1	none
COc1ccc(S(=O)(=O)N(C)C[C@@H]2OCCCC[C@H](C)Oc3ccc(NC(=O)C4CCCCC4)cc3C(=O)N([C@@H](C)CO)C[C@@H]2C)cc1	none (no result: PvdQ acylase, CaV13 ICDI inh, PDI turbidity)
CC(=O)Nc1sc2c(c1C(N)=O)CCN(Cc1ccccc1)C2	none
COc1ccc(-c2cn(CC[C@@H]3CC[C@H](NC(=O)Nc4ccc(F)cc4)[C@@H](CO)O3)nn2)cc1	none (no result: PvdQ acylase, CaV13 ICDI inh, PDI turbidity)
C/C=C(\C)C(=O)NCCN1C2=NC[C@H](Cc3ccc(O)cc3)N2C[C@H]1Cc1ccc(O)cc1	PDI turbidity 45
CN1c2ccc(-c3ccccc3)cc2[C@H]2[C@H](CCN2C(=O)Cc2cccnc2)[C@@H]1CO	none (no result: PvdQ acylase, CaV13 ICDI inh, PDI turbidity)
O=C1C[C@H](c2ccc(O)cc2)Oc2cc(O[C@@H]3O[C@H](CO)[C@@H](O)[C@H](O)[C@H]3O)cc(O[C@@H]3O[C@H](CO)[C@@H](O)[C@H](O)[C@H]3O)c21	PDI turbidity 39
C[C@@H]1CN([C@H](C)CO)C(=O)c2cc(NC(=O)Nc3cccc4ccccc34)ccc2O[C@@H](C)CCCCO[C@@H]1CN(C)C(=O)NC1CCCCC1	none (no result: PvdQ acylase, CaV13 ICDI inh, PDI turbidity)
Cc1cc(C)c2c(=O)n3c(nc2c1)C(Cc1ccccc1)NC(=O)c1cccnc1-3 (centres undefined)	none (no result: PvdQ acylase)
COC(=O)c1ccc(NC(=S)N2CCCC2)cc1	PvdQ acylase 42
Clc1ccc2scc(CN3CCCC3)c2c1	PvdQ acylase 81
C[C@H](CO)N1C[C@H](C)[C@H](CN(C)Cc2ccc(C(=O)Nc3ccccc3N)cc2)Oc2ccc(NS(C)(=O)=O)cc2CC1=O	none (no result: PvdQ acylase, CaV13 ICDI inh, PDI turbidity)
O=c1[nH]c(Nc2ccccc2Cl)cc2ccccc12	CaV13 ICDI inh active
C[C@@H]1O[C@@H](O[C@H]2[C@H](O)[C@@H](O)[C@H](Oc3c(-c4ccc(O)cc4)oc4cc(O)cc(O)c4c3=O)O[C@@H]2CO)[C@H](O)[C@H](O)[C@H]1O	PDI turbidity 55
CCc1cc(OCCCCNCc2ccccc2)ccc1Cl	PDI turbidity 54 (no result: ERp5 block)
COc1ccc(S(=O)(=O)Nc2ccc3c(c2)C(=O)N([C@@H](C)CO)C[C@H](C)[C@H](CN(C)S(=O)(=O)c2ccccc2)O3)cc1	none (no result: PvdQ acylase, CaV13 ICDI inh, PDI turbidity)
O=C(OCc1nc2ccccc2s1)c1ccc(Br)o1	none
CCOCC(=O)Nc1nc2ccc(C)cc2s1	PvdQ acylase 32 (no result: ERp5 block, CaV13 ICDI inh)
